# Measured values: PubChem BioAssay (Tox21)
# Where “and” joins values, the source holds several entries; their conditions need not be identical. Identical values can stand only once. Inconclusive results are not listed. Where a call stands in place of a potency, no number is given. More than one record can exist for a structure, and the calls need not agree. Calls of active or inactive are those of the source. Unless noted, the call rests on the fitted dose curve; in most records, active means well fitted curve in the direction sought with a large enough effect in the repeat runs; inconclusive means weak or mixed curves; inactive means no such curve, though single readings can be large; an effect the other way counts as inactive or inconclusive.
# Legend:
# [1] = qHTS assay to identify small molecule agonists of the RXR signaling pathway - cell viability counter screen (AID 1159529); further: nearly all actives have a fitted effect of over 50% in size; further: potency means the concentration at half of the fitted maximal effect;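 on activity change, negative = cytotoxicity: HEK 293T cells carrying an RXR-alpha UAS beta-lactamase reporter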
# Outline: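 RXR-alpha-UAS-bla HEK 293T cells in medium with 2% charcoal-stripped FBS were preincubated 5 hr, then exposed to compounds for 16 hr at 37 C. Viability was read as CellTiter-Glo luminescence after 30 min at room temperature.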
# [2] = qHTS assay to identify small molecule antagonists of the retinoid acid receptor (RAR) signaling pathway - cell viability counter screen (AID 1159551); further: nearly all actives have a fitted effect of over 35% in size
# Outline: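 C3RL4 RARE-luciferase line; cpds + retinol 1 uM final, 6 h, 37 C/5% CO2; CellTiter-Glo ATP luminescence, 30 min RT.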
# [3] = qHTS assay to identify small molecule antagonists of the retinoic acid receptor (RAR) signaling pathway (AID 1159552; further: nearly all actives have a fitted effect of over 50% in size)
# Outline: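 RARE-luc C3RL4 cells; cpds + 1 uM (final) retinol, 6 hr, 37 C/5% CO2; luciferase reagent, 30 min RT, luminescence readout. Inhibitors of retinol-driven signal scored.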
# [4] = qHTS assay to identify small molecule agonists of the retinoic acid receptor (RAR) signaling pathway (AID 1159553); settings: C3RL4 RARE luciferase reporter, agonist, 6 h; activation: at 73.3 µM (top of the series) unless noted; further: potency means the concentration at half of the fitted maximal effect
# Outline: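 RARE-luc C3RL4 cells; overnight attachment 37 C/5% CO2; compound (DMSO) 6 hr; luciferase reagent, 30 min RT; luminescence read-out.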
# [5] = biological target: Luciferin 4-monooxygenase (Photinus pyralis) (UniProt P08659); experiment: qHTS assay to identify small molecule inhibitors of firefly luciferase (AID 1224835); further: nearly all actives have a fitted effect of over 25% in size; further: potency means the concentration at half of the fitted maximal effect
# Chain of Luciferin 4-monooxygenase (Photinus pyralis) (P08659 whole entry, looked up): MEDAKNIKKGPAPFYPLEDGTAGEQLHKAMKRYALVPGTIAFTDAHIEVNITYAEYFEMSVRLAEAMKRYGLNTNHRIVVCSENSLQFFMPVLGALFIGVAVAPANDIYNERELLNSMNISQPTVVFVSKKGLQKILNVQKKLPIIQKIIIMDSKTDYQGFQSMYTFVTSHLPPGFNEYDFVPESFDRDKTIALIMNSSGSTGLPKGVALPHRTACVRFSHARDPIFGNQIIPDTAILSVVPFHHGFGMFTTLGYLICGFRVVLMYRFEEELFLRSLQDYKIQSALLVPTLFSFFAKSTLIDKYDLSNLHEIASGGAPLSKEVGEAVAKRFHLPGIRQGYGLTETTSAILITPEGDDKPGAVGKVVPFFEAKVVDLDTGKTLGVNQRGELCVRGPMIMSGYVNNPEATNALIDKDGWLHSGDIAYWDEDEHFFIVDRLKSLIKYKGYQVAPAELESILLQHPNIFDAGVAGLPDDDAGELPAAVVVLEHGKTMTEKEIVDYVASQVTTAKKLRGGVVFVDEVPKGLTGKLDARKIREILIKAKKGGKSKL
# Outline: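 Biochemical qHTS: compounds run as interplate titrations against purified firefly enzyme, with D-luciferin and ATP each at its KM concentration. Light output recorded by CCD imaging.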
# [6] = qHTS assay to identify small molecule agonists of the constitutive androstane receptor (CAR) signaling pathway - cell viability counter screen (AID 1224836); further: nearly all actives have a fitted effect of over 45% in size
# Outline: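 HepG2 cells stably carrying hCAR and a CYP2B6-2.2kb reporter were plated 4 h, then given compounds at 15 concentrations plus PK11195 (final 0.75 uM). After 23 h at 37 C, viability was read by CellTiter-Fluor fluorescence.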
# [7] = qHTS assay to identify small molecule antagonists of the constitutive androstane receptor (CAR) signaling pathway - cell viability counter screen (AID 1224837); further: nearly all actives have a fitted effect of over 45% in size; further: potency means the concentration at half of the fitted maximal effect
# Outline: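 Read-out: CellTiter-Fluor fluorescence after 23 hr at 37 C/5% CO2. Cells: HepG2 double-stable for hCAR and CYP2B6-2.2kb. Compounds tested at 15 concentrations in the presence of CITCO, final concentration 50 nM.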
# [8] = qHTS assay to identify small molecule antagonists of the estrogen related receptor signaling pathway with the pleiotropic PPARgamma coactivator (PGC) from Tox21 10K library - cell viability counter screen (AID 1224840; active means well fitted cell-killing curve with a large enough effect in the repeat runs, not every such curve was filed as active; further: nearly all actives have a fitted effect of over 40% in size; further: potency means the concentration at half of the fitted maximal effect)
# Outline: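 Fluorescence read-out of CellTiter-Fluor viability reagent, added after cells had been exposed to compound in DMSO for 17.5 h at 37 C; 30 min development at 37 C/5% CO2. Cells: PGC/ERR line, 2,000/well.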
# [9] = biological target: Nuclear receptor subfamily 1 group I member 3 (Homo sapiens) (UniProt Q14994); experiment: qHTS assay to identify small molecule antagonists of the constitutive androstane receptor (CAR) signaling pathway (AID 1224838); further: nearly all actives have a fitted effect of over 40% in size
# Chain of Nuclear receptor subfamily 1 group I member 3 (Homo sapiens) (Q14994 whole entry, looked up): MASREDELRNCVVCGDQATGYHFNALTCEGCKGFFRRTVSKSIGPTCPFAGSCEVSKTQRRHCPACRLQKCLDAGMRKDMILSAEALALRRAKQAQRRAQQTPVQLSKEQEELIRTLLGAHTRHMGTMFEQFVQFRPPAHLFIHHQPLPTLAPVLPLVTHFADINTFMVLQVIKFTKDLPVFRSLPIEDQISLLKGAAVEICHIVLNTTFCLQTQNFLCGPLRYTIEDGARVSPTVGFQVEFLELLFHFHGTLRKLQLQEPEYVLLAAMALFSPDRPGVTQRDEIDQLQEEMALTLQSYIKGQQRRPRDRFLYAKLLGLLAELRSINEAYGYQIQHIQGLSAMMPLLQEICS
# Outline: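 Read-out: ONE-Glo luciferase luminescence after 30 min at room temperature. HepG2-CYP2B6-hCAR double-stable cells, compounds in 15-point titration plus 50 nM CITCO final, 24 h at 37 C/5% CO2.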
# [10] = biological target: Nuclear receptor subfamily 1 group I member 3 (Homo sapiens) (UniProt Q14994); experiment: qHTS assay to identify small molecule agonists of the constitutive androstane receptor (CAR) signaling pathway (AID 1224839); further: nearly all actives have a fitted effect of over 15% in size; further: potency means the concentration at half of the fitted maximal effect;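 on activation: HepG2 cells stably carrying human CAR and a CYP2B6 luciferase reporter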
# Outline: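 HepG2 cells stably expressing hCAR and a CYP2B6-2.2kb luciferase reporter were treated with compounds at 15 concentrations plus 0.75 uM PK11195 (final) for 24 h at 37 C; luminescence was read after ONE-Glo addition.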
# [11] = qHTS assay to identify small molecule antagonists of the estrogen related receptor signaling pathway with the pleiotropic PPARgamma coactivator (PGC) from Tox21 10K library (AID 1224841; call rule not given here; further: actives are mostly falling curves and most rising ones were filed inactive; nearly all actives have a fitted effect of over 50% in size; further: potency means the concentration at half of the fitted maximal effect)
# Outline: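 Luminescence read-out (One-Glo luciferase reagent, 30 min at room temperature) from PGC/ERR cells exposed to DMSO-dissolved test compounds for 18 h at 37 C; cells, 2,000 per well, had been preincubated 6 h before compound transfer.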
# [12] = qHTS assay to identify small molecule agonists of the estrogen related receptor signaling pathway with the pleiotropic PPARgamma coactivator (PGC) from Tox21 10K library (AID 1224842); further: nearly all actives have a fitted effect of over 15% in size; further: potency means the concentration at half of the fitted maximal effect
# Outline: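 PGC/ERR reporter cell line, 2,000 cells per well, incubated 6 h at 37 C before 23 nL compound in DMSO was added. After 18 h at 37 C, One-Glo luminescence read following 30 min at room temperature.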
# [13] = biological target: Thyrotropin receptor (Homo sapiens) (UniProt P16473); experiment: qHTS assay to identify small molecule agonists of the thyroid stimulating hormone receptor (TSHR) signaling pathway (AID 1224843; calls by dose curve; further: nearly all actives have a fitted effect of over 45% in size; further: potency means the concentration at half of the fitted maximal effect)
# Chain of Thyrotropin receptor (Homo sapiens) (P16473 whole entry, looked up): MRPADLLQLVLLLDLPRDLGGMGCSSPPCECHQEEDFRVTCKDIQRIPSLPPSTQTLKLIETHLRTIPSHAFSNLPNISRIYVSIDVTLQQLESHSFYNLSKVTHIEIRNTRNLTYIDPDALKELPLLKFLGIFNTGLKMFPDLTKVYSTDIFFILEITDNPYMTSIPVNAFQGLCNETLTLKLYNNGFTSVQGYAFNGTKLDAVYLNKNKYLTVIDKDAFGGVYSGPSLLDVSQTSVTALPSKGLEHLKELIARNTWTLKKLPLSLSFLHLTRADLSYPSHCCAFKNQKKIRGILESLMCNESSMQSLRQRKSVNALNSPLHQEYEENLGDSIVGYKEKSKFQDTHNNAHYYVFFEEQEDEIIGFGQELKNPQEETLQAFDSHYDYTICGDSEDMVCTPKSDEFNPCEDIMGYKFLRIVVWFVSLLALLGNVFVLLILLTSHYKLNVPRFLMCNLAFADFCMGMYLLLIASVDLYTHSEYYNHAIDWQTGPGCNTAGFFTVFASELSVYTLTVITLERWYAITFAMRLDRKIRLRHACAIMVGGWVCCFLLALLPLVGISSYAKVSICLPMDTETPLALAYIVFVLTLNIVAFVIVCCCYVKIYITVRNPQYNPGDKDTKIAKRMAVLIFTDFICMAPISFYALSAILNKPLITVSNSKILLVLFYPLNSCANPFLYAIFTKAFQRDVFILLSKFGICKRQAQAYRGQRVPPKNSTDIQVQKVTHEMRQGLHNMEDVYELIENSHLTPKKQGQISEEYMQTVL
# Outline: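 Agonist-mode screen: TSHR HEK293 cells received test chemicals for half an hour at room temperature, then HTRF cAMP detection reagents for one hour prior to fluorescence measurement. Each chemical ran as a 15-concentration series, triplicated.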
# [14] = qHTS assay to identify small molecule agonists of the hypoxia (HIF-1) signaling pathway - cell viability counter screen (AID 1224844; calls by dose curve; further: nearly all actives have a fitted effect of over 50% in size)
# Outline: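 CellTiter-Glo luminescence read-out, 30 min RT, taken in the same wells as the beta-lactamase HRE reporter assay; HRE-bla ME-180 cells, 0.5% dialyzed FBS, 17 hr compound treatment at 37C, 5% CO2.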
# [15] = qHTS assay to identify small molecule antagonists of the estrogen related receptor (ERR) signaling pathway from Tox21 library - cell viability counter screen (AID 1224834); further: nearly all actives have a fitted effect of over 30% in size; further: potency means the concentration at half of the fitted maximal effect
# Outline: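 Multiplexed viability counter screen in ERR cells: 17.5 h compound exposure at 37 C, CellTiter-Fluor added, 30 min at 37 C/5% CO2, fluorescence read.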
structure (smiles),measurement,setting,value
Cc1ccc(O)c(N)c1,Potency,[1],inactive
same,Potency,[2],inactive
same,Potency,[3],inactive
same,Potency,[4],21.7 µM (active)
same,Potency,[5],31.8 µM (active)
same,Potency,[6],inactive
same,Potency,[7],inactive
same,Potency,[8],inactive
Cc1c2ccccc2c(C)c2c1ccc1ccccc12,Potency,[1],19.3 µM (active) and 19.5 µM (active)
same,Potency,[2],inactive
same,Potency,[3],inactive
same,Potency,[4],54.5 µM (active)
same,Potency,[5],19.8 µM (active) and 31.7 µM (active)
same,Potency,[7],54.5 µM (active)
same,Potency,[9],inactive
same,Potency,[10],5.39 µM (active) and 9.69 µM (active)
same,Potency,[8],53.9 µM (active) and 27.3 µM (active)
same,Potency,[11],34.4 µM (active)
same,Potency,[12],24.1 µM (active) and inactive
same,Potency,[13],27 µM (active) and 24.3 µM (active)
same,Potency,[14],inactive
CCCC(=O)OC(C)(C)Cc1ccccc1,Potency,[1],inactive
same,Potency,[2],inactive
same,Potency,[3],inactive
same,Potency,[4],inactive
same,Potency,[15],inactive
same,Potency,[6],inactive
same,Potency,[7],inactive
same,Potency,[10],inactive
same,Potency,[14],inactive
CC(=O)OCC=C(C)C,Potency,[1],inactive
same,Potency,[2],inactive
same,Potency,[3],inactive
same,Potency,[4],inactive
same,Potency,[15],inactive
same,Potency,[6],inactive
same,Potency,[7],inactive
same,Potency,[10],inactive
same,Potency,[8],inactive
same,Potency,[13],inactive
same,Potency,[14],inactive
OC12N=C(c3ccccc3)SC1Cc1cc(Cl)ccc12 (stereo not drawn),Potency,[1],54.9 µM (active)
same,Potency,[2],inactive
same,Potency,[3],inactive
same,Potency,[4],1.22 µM (active)
same,Potency,[5],35.6 µM (active)
same,Potency,[6],inactive
same,Potency,[7],inactive
same,Potency,[11],inactive
same,Potency,[12],8.63 µM (active)
COC(=O)c1ccccc1OC,Potency,[1],inactive
same,Potency,[2],inactive
same,Potency,[3],inactive
same,Potency,[4],inactive
same,Potency,[5],inactive
same,Potency,[6],inactive
same,Potency,[7],inactive
same,Potency,[8],inactive
same,Potency,[11],inactive
same,Potency,[12],inactive
same,Potency,[13],inactive
same,Potency,[14],inactive
Cc1ccc(C(C)C)cc2c(C)ccc1-2,Potency,[1],inactive
same,Potency,[2],inactive
same,Potency,[3],inactive
same,Potency,[4],inactive
same,Potency,[15],inactive
same,Potency,[6],inactive
same,Potency,[7],inactive
same,Potency,[9],inactive
same,Potency,[11],inactive
same,Potency,[12],inactive
same,Potency,[13],inactive
same,Potency,[14],inactive
Oc1c(I)cc(Cl)c2cccnc12,Potency,[1],1.09 µM (active)
same,Potency,[2],inactive
same,Potency,[3],inactive
same,Potency,[4],76.8 µM (active) and inactive
same,Potency,[15],24.3 µM (active) and 26.6 µM (active)
same,Potency,[5],inactive
same,Potency,[6],inactive
same,Potency,[7],inactive
same,Potency,[8],27.3 µM (active)
same,Potency,[11],inactive
same,Potency,[12],inactive
same,Potency,[14],inactive
O=C(O)CCN(C1(C(=O)NO)CCCC1)S(=O)(=O)c1ccc(Oc2ccc(F)cc2)cc1,Potency,[1],inactive
same,Potency,[2],inactive
same,Potency,[3],inactive
same,Potency,[4],inactive
same,Potency,[5],inactive
same,Potency,[6],inactive
same,Potency,[7],inactive
same,Potency,[9],inactive
same,Potency,[10],inactive
same,Potency,[8],inactive
same,Potency,[11],inactive
same,Potency,[12],inactive
same,Potency,[13],inactive
same,Potency,[14],inactive
NC[C@H]1O[C@H](O[C@H]2[C@H](O[C@@H]3O[C@H](CO)[C@@H](O)[C@H]3O)C(O)[C@H](N)C[C@@H]2N)[C@H](N)[C@@H](O)[C@@H]1O (stereo partly drawn),"activity change, negative = cytotoxicity",[1],3% [at 6.97 µM] (inactive)
same,"activity change, negative = cytotoxicity",[2],-0.449% [at 8.39 µM] (inactive)
same,"activity, negative = inhibition",[3],-17.9% [at 8.39 µM] (inactive)
same,activation,[4],-3.22% [at 8.36 µM] (inactive)
same,"viability change, negative = cytotoxic",[15],2.75% [at 8.39 µM] (inactive)
same,"activity change, negative = inhibition",[5],6.81% [at 10.5 µM] (inactive)
same,"viability change, negative = cytotoxic",[6],0.325% [at 8.39 µM] (inactive)
same,"activity change, negative = cytotoxicity",[7],3.7% [at 8.39 µM] (inactive)
same,activation,[13],-0.16% [at 8.39 µM] (inactive)
same,"activity change, negative = cytotoxicity",[14],-1.39% [at 6.97 µM] (inactive)
CC(CO)Oc1ccccc1 (stereo not drawn),Potency,[1],inactive
same,Potency,[2],inactive
same,Potency,[3],inactive
same,Potency,[4],inactive
same,Potency,[15],inactive
same,Potency,[5],inactive
same,Potency,[6],inactive
same,Potency,[7],inactive
same,Potency,[8],inactive
same,Potency,[13],inactive
same,Potency,[14],inactive
CC(C)(C)CC(C)(C)c1ccc(Nc2ccc(C(C)(C)CC(C)(C)C)cc2)cc1,"activity change, negative = cytotoxicity",[1],2.3% [at 6.97 µM] (inactive)
same,"activity change, negative = cytotoxicity",[2],0.648% [at 8.39 µM] (inactive)
same,"activity, negative = inhibition",[3],-23.1% [at 8.39 µM] (inactive)
same,activation,[4],-3.08% [at 8.36 µM] (inactive)
same,"viability change, negative = cytotoxic",[15],0.525% [at 8.39 µM] (inactive)
same,"activity change, negative = inhibition",[5],-2.16% [at 10.5 µM] (inactive)
same,"viability change, negative = cytotoxic",[6],-0.428% [at 8.39 µM] (inactive)
same,"activity change, negative = cytotoxicity",[7],7.27% [at 8.39 µM] (inactive)
same,"viability change, negative = cytotoxic",[8],-0.792% [at 8.39 µM] (inactive)
same,activation,[13],21.9% [at 8.39 µM] (inactive)
same,"activity change, negative = cytotoxicity",[14],0.53% [at 6.97 µM] (inactive)
CCc1cccc(CC)c1NC(=O)CN(CC(=O)O)CC(=O)O,Potency,[1],inactive
same,Potency,[2],inactive
same,Potency,[3],inactive
same,Potency,[4],inactive
same,Potency,[15],inactive
same,Potency,[6],inactive
same,Potency,[7],inactive
same,Potency,[9],inactive
same,Potency,[10],inactive
same,Potency,[8],inactive
same,Potency,[13],inactive
same,Potency,[14],inactive
Cc1c(N)cccc1C(F)(F)F,Potency,[1],inactive
same,Potency,[2],inactive
same,Potency,[3],inactive
same,Potency,[4],inactive
same,Potency,[5],inactive
same,Potency,[6],inactive
same,Potency,[7],inactive
same,Potency,[8],inactive
same,Potency,[11],inactive
same,Potency,[12],inactive
same,Potency,[13],inactive
CCCCCC(C)OC(=O)COc1ccc(Cl)c2cccnc12 (stereo not drawn),Potency,[1],11 µM (active)
same,Potency,[2],inactive
same,Potency,[3],inactive
same,Potency,[4],inactive
same,Potency,[6],inactive
same,Potency,[7],inactive
same,Potency,[9],inactive
same,Potency,[10],inactive
same,Potency,[8],inactive
same,Potency,[14],inactive
CCCCCC/C=C\CCCCCCCC(=O)O,Potency,[1],inactive
same,Potency,[2],inactive
same,Potency,[3],inactive
same,Potency,[4],inactive
same,Potency,[15],inactive
same,Potency,[6],inactive
same,Potency,[7],inactive
same,Potency,[9],inactive
same,Potency,[10],inactive
same,Potency,[8],inactive
same,Potency,[13],inactive
O=C(Oc1ccccc1)Oc1ccccc1,Potency,[1],inactive
same,Potency,[2],inactive
same,Potency,[3],inactive
same,Potency,[4],inactive
same,Potency,[5],31.6 µM (active)
same,Potency,[6],inactive
same,Potency,[7],inactive
same,Potency,[8],inactive
same,Potency,[12],inactive
same,Potency,[13],inactive
same,Potency,[14],inactive
COC1=C(OC)C(=O)C(CCCCCCCCCCO)=C(C)C1=O,Potency,[1],inactive
same,Potency,[2],inactive
same,Potency,[3],inactive
same,Potency,[4],inactive
same,Potency,[15],23.7 µM (active)
same,Potency,[6],inactive
same,Potency,[7],inactive
same,Potency,[9],inactive
same,Potency,[10],inactive
same,Potency,[8],inactive
same,Potency,[12],inactive
